Test results reported in PubChem BioAssay AID457 (Sanford-Burnham Center for Chemical Genomics, 2006).
The whole screen tested about 10,000 compounds, of which about 20 (0.2%) were called active. The rule behind the calls is not given here. Not all results are given here.

Assay: enhancers of VCAM-1 display on endothelial cells, imaging, high-content imaging, pooled HUVEC, TNFa stimulus (AID 457)
Settings: TNFa-induced VCAM-1 immunofluorescence imaging; concentration not given here

augmentation, inactive:
COCCNC(=O)CN1CCN(C(c2ccccc2)c2ccccc2)CC1, Cc1ccc(CN2CCN(C(=O)C3CCC3)CC2)cc1, Cc1cc(NC(=O)CCOc2ccccc2)no1, COc1ccc(N2C(=O)C3CCCN3C2c2ccc(F)cc2)cc1Cl (stereo unspecified), O=c1c2cnn(-c3ccccc3)c2ncn1/N=C/c1ccncc1, COC(=O)c1[nH]c2ccc(C)cc2c1NC(=O)CN1CCN(C(=O)c2ccccc2)CC1, CC1Cc2cc(/C(O)=C3/C(=O)C(=O)N(CCN4CCOCC4)C3c3cccc(O)c3)ccc2O1 (stereo unspecified), Clc1ccc(-c2nnc3sc(-c4ccc(Br)o4)nn23)cc1, CCCCN(CCCNC(=O)C1CCN(S(=O)(=O)CC)CC1)c1ccccc1, CS(=O)(=O)N(CC(=O)N1CCN(c2cccc(Cl)c2)CC1)C1CCCCC1, CC1CCN(CCCNC(=O)c2coc3nc4ccccc4nc23)CC1, COc1ccc(-c2nnc(SCC#N)o2)cc1, O=C(CSc1nnnn1-c1ccc2c(c1)OCO2)NCc1cccs1, CCOC(=O)N1CCN(C(=O)c2csc3c2CCCCC3)CC1, Cc1cccc(-n2ncc3c(NCc4ccccn4)ncnc32)c1, CCCN(CCC)C(=O)c1c(C)[nH]c(C(=O)OCC)c1C, CCOC(=O)c1ccc2nc(C)c3c(c2c1)OC(C)C3 (stereo unspecified), Cc1c(NC(=O)C2CCCNC2=O)c(=O)n(-c2ccccc2)n1C (stereo unspecified), O=C1CC(c2ccccc2)Cc2nc(N3CCc4ccccc43)ncc21 (stereo unspecified), CC(=O)N1CCN(c2ccc(S(=O)(=O)N3CCCCC3)cn2)CC1, COc1cc(OC)cc(-c2nc3cc(C)ccc3o2)c1, CC1CN(C(=O)CSc2nnc(-c3ccc(Cl)cc3)n2C)CC(C)O1 (stereo unspecified), CCCOc1ccccc1NC(=O)c1ccc(N)cc1, C=CCSc1ncccc1C(=O)O, CCN(CCNC(=O)C1CCN(S(=O)(=O)CC)CC1)c1ccccc1, Cc1oc2cc3c(C(=O)OCCN(C)C)c(C)oc3cc2c1C(=O)OCCN(C)C, Cc1nc(CNS(=O)(=O)c2cccc(F)c2)cs1, CCN(CC)c1ccc2c(c1)CCCN2, Cc1onc(-c2ccccc2)c1C(=O)N1CCCSC1=Nc1ccccc1, COCCN1CCN(c2c(C)c(C)nc3cc(-c4cccc(OC)c4)nn23)CC1, C=CCN1C(=O)C2(/C(=C(\O)c3ccc4c(c3)OCCO4)C(=O)C(=O)N2CCCOC)c2ccccc21 (stereo unspecified), C=CCOc1nc(N2CCCC2)nc(N2CCCC2)n1, O=C(c1cccc2c1C(=O)N(Cc1cccnc1)C2)N1CCN(c2ccccc2)CC1, Cc1nnc2ccc(N3CCC4(CC3)OCCO4)nn12, Cc1nc(CCNS(=O)(=O)c2cccs2)cs1, CC(O)CN1C(=O)C(CC(=O)Nc2ccc(Cl)cc2)SC1=Nc1ccccc1 (stereo unspecified), CCn1c(SCC(=O)C(C)(C)C)nnc1-c1cnccn1, c1ccc(CCNc2ccc3nncn3n2)cc1, O=C(NCc1nc2ccccc2[nH]1)c1ccc(Cl)c(S(=O)(=O)N2CCCC2)c1, Cc1cccc(Nc2nc(N)nc(CN3CCC(C(N)=O)CC3)n2)c1C, O=C(Nc1cccc(NC(=O)c2ccco2)c1)c1ccc2c(c1)OCO2, COc1ccccc1OCCn1c(=O)sc2ccccc21, O=C(Cc1ccccc1)Nc1ccc(CN2CCOCC2)cc1, Cc1ccc2[nH]c(=O)c3cc(C(=O)NCCN4CCN(C)CC4)sc3c2c1, CCOC(=O)N1CCN(C(=O)CSc2cc(C)nc3c(-c4ccccc4OC)c(C)nn23)CC1, COc1ccc(-c2nc(C#N)c(N3CCN(c4ccccc4)CC3)o2)cc1, CC(C)CNC(=O)c1ccccc1NC(=O)c1ccc(CN2CCOCC2)cc1, CCCN1CCN(CCCNC(=O)C2CCCN(c3nc4ccc(OCC)cc4s3)C2)CC1 (stereo unspecified), CC(C)N(C(=O)N1CCC(c2nc(-c3ccncc3)no2)CC1)C(C)C, O=C(CN1C(=O)CC(c2ccco2)Sc2ccccc21)Nc1ccccc1F (stereo unspecified), CC(O)c1c(OCc2ccccc2)ncnc1OCc1ccccc1 (stereo unspecified), O=C(O)c1cc2c(s1)CCCC2, CCOC(=O)CN1CC23C=CC(O2)C(C(=O)NC2CCCC2)C3C1=O (stereo unspecified), CCOc1ccc2cc(C#N)c(SCC(=O)N3CCC(C)CC3)nc2c1, CC(=O)Nc1sc2c(c1C#N)CCCCC2, CCCOc1ccc(S(=O)(=O)NCCCN2CCOCC2)c2ccccc12, O=C(Cn1ccc2ccccc2c1=O)Nc1ccc2c(c1)OCO2, CCOCCn1cnc2sc(C(=O)Nc3nc(C)c(C(=O)OCC)s3)c(C)c2c1=O, Nc1nc2ccccc2n1C(=O)CCc1ccccc1, Cc1sc2nc(CN3CCN(S(=O)(=O)c4cccc5nonc45)CC3)[nH]c(=O)c2c1C, O=C(CN1CCC(n2nnc3ccccc32)CC1)Nc1ccc2c(c1)CCC2, O=C(Nc1ncc(Cc2ccccc2)s1)C1CCCO1 (stereo unspecified), O=C(Cc1c(F)cccc1Cl)Nc1ccncc1, CCCCCCc1ccc(-c2ncc(N)cn2)cc1, CCc1nnc(NC(=O)CSc2nnc(-c3ccoc3C)n2CC(C)C)s1, COc1nc(C)ccc1-c1noc(-c2ccncc2)n1, Cc1noc(/C=C/N(C)C)c1S(=O)(=O)N1CCc2ccccc21, O=C(Nc1ccc2c(c1)OCCO2)c1cnc2n(c1=O)CCS2, Cc1[nH]nc(N=CC2=C(O)CC(C)(C)CC2=O)c1-c1ccccc1, Cc1csc(SCCn2c(N3CCCC3)nc3c2c(=O)[nH]c(=O)n3C)n1, O=C(Nc1ccccc1Cl)c1c(F)c(F)c(F)c(F)c1F, O=C(COc1nnnc2ccccc12)N1CCCc2ccccc21, CC1(C)CC(=O)c2cnc(NCc3ccco3)nc2C1, COC(=O)C1=C(C)OC(N)=C(C#N)C1c1c(C)nn(-c2ccccc2)c1Cl (stereo unspecified), CCCNC(=O)c1cc(S(=O)(=O)N2CCc3ccccc32)ccc1F, O=C(CSc1ncc(-c2ccc(F)cc2)[nH]1)N1CCCCC1, CC(C)OC(=O)CSc1nnc(-c2ccc(O)cc2)n1Cc1ccccc1, CSC1CCCCC1(O)CSc1nc2c(cc1C#N)CCCC2 (stereo unspecified), Cc1cc(C)cc(NC(=O)C2CCCN(c3nccc(C)n3)C2)c1 (stereo unspecified), Cn1c(/C=N/n2cnnc2)nc2ccccc21, Cc1ccccc1NC(=O)C1CCN(c2cnccn2)CC1, O=C(Nc1cccnc1)Nc1ccc(F)c(Cl)c1, C(=C\c1ccccc1)/CN1CCN(Cc2ccc3c(c2)OCCO3)CC1, CCOC(=O)N1CCN(CCC(=O)c2ccc(Cl)cc2)CC1, CCOC(=O)CSc1nc2ccccc2n1CC(=O)N1CCN(c2ccccc2)CC1, COc1ccccc1C(=O)NCC(=O)Nc1ccccc1, CCC(C)(C)NC(=O)CN(C(=O)c1snc(C(N)=O)c1N)c1ccc2c(c1)OCO2, COC(=O)c1ccccc1NC(=O)C1CC(=O)N(c2ccc(F)cc2)C1 (stereo unspecified), Cc1cc(Cl)c(S(=O)(=O)N2CCN(c3ccc(F)cc3)CC2)cc1OCC(N)=O, Cc1ccc(-n2nnnc2SCC(=O)N2CCN(C(=O)c3ccco3)CC2)c(C)c1, O=S(CC(O)COCc1ccc(Cl)cc1)c1ccccn1 (stereo unspecified)
